Experimental data as given in PubChem BioAssay (NCATS).
Several values for one entry are separate records, joined by “and”; a condition that tells them apart may be missing. Identical values can stand only once. Activity calls are given as the source filed them. Calls come from the whole dose curve; as a rule, active = well fitted activation curve with a large enough effect; inconclusive = small, poorly fitted or top-dose-only effect, or effect the other way; inactive = flat fitted curve, though single readings scatter.

Assay: Cellular Toxicity (caspase-3) Renal Proximal Tubule (AID 667);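 note: cells exposed to compound for 16 hours at 37 °C before detection; 0% = DMSO basal and 100% = 10 µM staurosporine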
Conditions: renal proximal tubule cells; at 91.7 µM (top of the series) unless noted
Text: NIH Chemical Genomics Center [NCGC]
NIH Molecular Libraries Screening Centers Network [MLSCN]
National Institutes of Environmental Health Sciences [NIEHS]
National Toxicology Program [NTP]
We have developed a 1536-well cell-based assay for quantitative high throughput screening (qHTS) against a number of cell lines to determine in vitro caspase 3/7 activity of small molecules. This particular assay uses the primary kidney proximal tubule cells freshly isolated from rat.
NCGC Assay Protocol Summary:
The Caspase-Glo 3/7 assay (Promega) is a homogeneous method to measure caspase-3 and caspase-7 activities in cultured cells. The quantitation of caspase 3/7 activity is based on the cleavage of a peptide-aminoluciferin substrate. After caspase cleaves the substrate the free aminoluciferin is liberated and serves as the substrate of luciferase, which generates the light. The luminescent signal is proportional to the amount of caspase 3/7 activity present.
Using the Caspase-Glo 3/7 assay, the amount of caspase 3/7 activity was measured in the rat kidney proximal tubule cells with complete culture medium following compound treatment for 16 hours. The assay was performed in opaque white 1536-well plates. In the screen, staurosporine and doxorubicin were used as positive controls. Library compounds were measured for their ability to cause the activation of caspase 3/7 in the cell line, as reflected by an increase in luminescence signal, in a concentration-dependent manner. Data were normalized to the controls for basal activity (DMSO only) and 100% stimulation (10 uM staurosporine). AC50 values were determined from concentration-response data modeled with the standard Hill equation.
qHTS protocol for caspase 3/7 assay in rat kidney proximal tubule cells
[Step] [Parameter] [Value] [Description]
1. Reagent; 5 uL; 1000 rat kidney proximal tubule cells/well
2. Time; 5 hr; 37 °C incubation
4. Controls; 23 nL; doxorubicin 7 pM to 100 uM & staurosporine 1.4 pM to 20 uM
5. Time; 16 hr; 37 °C incubation
6. Reagent; 5 uL; Caspase-Glo 3/7 reagent
7. Time; 1 hr; Room Temperature
8. Detection; Luminescence; Viewlux plate reader
Keywords: caspase 3/7, apoptosis, rat kidney proximal tubule cells, luminescence, NTPHTS, NTPHTS_NCGC, NIEHS, EPA, DSSTox, MLSMR, MLSCN, NIH Roadmap, qHTS, NCGC

Row | Structure (SMILES) | caspase-3 activation
1 | C[C@]12CCC(=O)C[C@@H]1CC[C@@H]1[C@@H]2CC[C@]2(C)[C@@H](O)CC[C@@H]12 | 0.8% (inactive)
2 | O=C/C=C/c1ccccc1 | 0.729% (inactive) and 4.55% (inactive)
3 | O=Cc1ccco1 | -8.6% [at 91.7 µM, primary cells freshly taken from rat, solvent-only wells 0%, staurosporine 100%] (inactive)
4 | C[C@H]1CC[C@@H]2[C@@H](C)[C@H]3[C@H](C[C@H]4[C@@H]5CC=C6CC(O[C@@H]7O[C@H](CO)[C@H](O)[C@H](O[C@@H]8O[C@H](CO)[C@@H](O)[C@H](O)[C@H]8O)[C@H]7O[C@H]7O[C@@H](C)[C@H](O)[C@@H](O)[C@H]7O)CC[C@]6(C)[C@H]5CC[C@]34C)N2C1 (stereo partly specified) | 5.75% (inactive)
5 | NNC(N)=O | 4.27% (inactive)
6 | CC(C)(C)c1cc(O)ccc1O | -12.4% (inactive) and -3.67% (inactive)
7 | O=[N+]([O-])c1ccc(F)c([N+](=O)[O-])c1 | -20.3% (inactive)
8 | CCCCCCCCOC(=O)c1ccccc1C(=O)OCCCCCCCC | -2.49% (inactive)
9 | O=C1C2CC=CCC2C(=O)N1SC(Cl)(Cl)Cl (stereo unspecified) | -14.4% (inactive) and -19.5% (inactive)
10 | [Cl-].[Cl-].[Hg+2] | -16% (inactive)
11 | COc1ccc2c(c1OC)C(=O)OC2C1c2cc3c(cc2CCN1C)OCO3 (stereo unspecified) | -5.84% (inactive)
12 | COC1=CC(=O)O[C@@H](/C=C/c2ccccc2)C1 | -6.32% (inactive)
13 | O=C(O)C(Cl)(Cl)Cl | -2.66% (inactive) and 2.21% (inactive)
14 | ClCC1CO1 (stereo unspecified) | 0.815% [at 91.7 µM, primary cells freshly taken from rat, solvent-only wells 0%, staurosporine 100%] (inactive)
15 | C=CCN=C=S | -1.14% [at 91.7 µM, primary cells freshly taken from rat, solvent-only wells 0%, staurosporine 100%] (inactive)
16 | CC(C)Nc1ccc(Nc2ccccc2)cc1 | 11.6% [at 91.7 µM, primary cells freshly taken from rat, solvent-only wells 0%, staurosporine 100%] (inactive)

Row | Structure (SMILES) | caspase-3 activation
17 | Oc1cc(Cl)c(Cl)cc1Cl | 4.35% (inactive)
18 | O=CC=O | -5.02% [at 91.7 µM, primary cells freshly taken from rat, solvent-only wells 0%, staurosporine 100%] (inactive)
19 | O=[N+]([O-])c1ccccc1 | 0.615% (inactive)
20 | CCCCCl | 1.64% [at 91.7 µM, primary cells freshly taken from rat, solvent-only wells 0%, staurosporine 100%] (inactive)
21 | S=C=S | 4.15% [at 91.7 µM, primary cells freshly taken from rat, solvent-only wells 0%, staurosporine 100%] (inactive)
22 | [O]=[Cd] | 7.8% [at 91.7 µM, primary cells freshly taken from rat, solvent-only wells 0%, staurosporine 100%] (inactive)
23 | O=C1CCO1 | -9.04% [at 91.7 µM, primary cells freshly taken from rat, solvent-only wells 0%, staurosporine 100%] (inactive)
24 | ClC=C(Cl)Cl | -7.81% [at 91.7 µM, primary cells freshly taken from rat, solvent-only wells 0%, staurosporine 100%] (inactive)
25 | [O]=[Cr](=[O])([OH])[O][Cr](=[O])(=[O])[OH] | 101% (active)
26 | CCOC(=O)c1ccccc1C(=O)OCC | 7.7% (inactive) and 0.83% (inactive)
27 | O=C1C=CC(=O)C=C1 | 4.64% (inactive)
28 | C[C@H]1CCC[C@H](O)CCCCCc2cc(O)cc(O)c2C(=O)O1 | -5.62% (inactive)
29 | CC(C)CCON=O | -0.158% (inactive)
30 | ClC(Cl)(Cl)Cl | 5.92% (inactive) and -10.1% (inactive)
31 | Clc1ccccc1Cl | 5.14% [at 91.7 µM, primary cells freshly taken from rat, solvent-only wells 0%, staurosporine 100%] (inactive)
